13 compounds from PubChem BioAssay (NCI) can be followed below.

Common to all, as to assay: NCI-60 one-dose screen, 48 h (100 = growth as untreated, 0 = no growth, -100 = all killed)
Settings in all cases: 10 µM unless noted

Experiment [1] has as its system HCT-15 colon.
In experiment [2] the test system is HT29 colon.
Experiment [3] deals with SNB-75 CNS.
Experiment [4] concerns PC-3 prostate.
The subject of experiment [5] is SK-MEL-5 melanoma.
Experiment [6] deals with UACC-62 melanoma.
The test system of experiment [7] is LOX IMVI melanoma.
The test system of experiment [8] is SK-MEL-28 melanoma.
The test system of experiment [9] is U251 CNS.
The test system of experiment [10] is SNB-19 CNS.

This is part of a sample that, as a whole, favours compounds with a hit. Of some 83,000 tested, about 20% had one in any assay.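 Interpretation: 100, growth as untreated; towards 0, rising growth inhibition; 0, no net growth; 0 to -100, cell death. Compounds scoring below 10 were considered active.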 Values without a mark were called inactive. The source made the active and inactive calls.

For the compound `CCN1C(=O)N(c2ccccc2)C2NC(=S)N(/N=C/C=C/c3ccccc3OC)C21` (stereo not drawn), the growth was 8.49% (active) in experiment [1]; 7.61% (active) in experiment [2]; 25.2% in experiment [3]; 29.3% in [4]; -14.1% (active) in experiment [5]; 32.6% in [6]. Further, the growth is 15.4% in [7] and 57.7% in experiment [8].

In the case of `CCCCCc1ccc(S(=O)(=O)Nc2cc(-c3csc(NC(C)=O)n3)ccc2N2CCN(C)CC2)cc1`, the growth in experiment [1] was 4% (active); in [2], 5.9% (active); in experiment [3], 37.3%; in [9], 12.2%; in experiment [4] it was 41.2%; in [5], 30.2%. Further, the figures for the growth in experiment [6], in experiment [7] and in experiment [8] were -56.2% (active), -95.4% (active) and -80.2% (active), respectively.

For the compound `CC1=C2[C@@H](CC1)[C@]1(C)O[C@@](C3CCNCC3)(C[C@H]1OC(=O)CO)[C@H]2OC(=O)/C=C/c1ccccc1`, the growth in [1] was 93.4%; in experiment [2], 43.2%; in experiment [3], 68.9%; in [4], 66.6%; in experiment [5] it was 94.8%; in [6] it was 93.3%. Moreover, the growth is 87.1% in experiment [7] and 94.1% in [8].

With `O=C(NCc1ccc(Cn2c(=O)sn(-c3ccccc3)c2=O)cc1)OCc1ccc2cccc(O)c2n1`, the growth in experiment [1] is -30.3% (active); in experiment [2], -52.7% (active); in experiment [3], -22.6% (active); in [9] it was 9.01% (active); in experiment [4] it was -68.9% (active); in experiment [5], -84.7% (active). For the same compound, the growth was -61.9% (active) in experiment [6], -95.3% (active) in experiment [7] and -62.3% (active) in experiment [8].

For `COc1ccc(Nc2ncc(C#N)c(NCCCNC(=O)C3CCC3)n2)cc1`, the growth was 49.7% in experiment [1]; 61.9% in experiment [2]; 58.1% in experiment [3]; 60.1% in [9]; 71.9% in experiment [4]; 92% in experiment [5]. Further, the values for the growth in [6], in experiment [7] and in experiment [8] were 78.1%, 32.6% and 103%, respectively.

With `C=C(C)[C@@H]1CC[C@]2(COC3CCCCO3)CC[C@]3(C)[C@H](CC[C@@H]4[C@@]5(C)C=C(C=O)C(=O)C(C)(C)[C@@H]5CC[C@]43C)[C@@H]12` (stereo partly drawn), the growth in experiment [1] is -30% (active); in experiment [2], -54.2% (active); in experiment [3] it was -16.3% (active); in [9] it was -73.6% (active); in experiment [4], -57.7% (active); in experiment [5], -97.5% (active). Moreover, the figures for the growth in experiment [6], in experiment [7] and in experiment [8] were -74.9% (active), -88.9% (active) and -68.7% (active), respectively.

As to `CCCCn1c(NC(C)=O)c(S(=O)(=O)c2ccccc2)c2nc3ccccc3nc21`, the growth in experiment [1] is 101%; in experiment [2] it was 124%; in experiment [3], 89.8%; in experiment [10] it was 98.7%; in [4], 96%; in experiment [6], 97.8%. Besides, the growth in experiment [7] is 101%; in experiment [8] it was 122%.

Regarding `CC(C)=CC(=O)N[C@H]1CC[C@]2(C)C3CC[C@]4(C)C(C(C)N(C)C)=CCC4C3CCC2[C@H]1O` (stereo partly drawn), the growth in experiment [1] is -36.5% (active); in [2], 2.01% (active); in experiment [3], 65%; in experiment [10], 100%; in [4] it was 37.7%; in experiment [5] it was -76.1% (active). In addition, the growth in [6] is -25.1% (active); in [7], -59.1% (active); in experiment [8], -72.5% (active).

Regarding `Cc1ccc(-c2csc(NC(=O)CSc3nc(N)cc(N)n3)n2)cc1`, the growth in [1] was 75.2%; in experiment [2], 87.8%; in [3], 81.1%; in [9] it was 78.1%; in experiment [4], 70.5%; in experiment [5], 2.45% (active). Also, the growth was 55.1% in experiment [6], 60.2% in experiment [7] and 88.7% in [8].

`O=C(c1ccc(Br)cc1)C(Br)C(c1ccc(Cl)cc1)C(c1ccccc1)[N+](=O)[O-]` (stereo not drawn): the growth in experiment [1] is 84.8%; in experiment [2] it was 87.3%; in experiment [3] it was 89.4%; in experiment [9] it was 96.9%; in [4] it was 76.5%; in experiment [5], 86.6%. For the same compound, the growth was 71.8% in experiment [6], 102% in experiment [7] and 97.7% in experiment [8].

Take `CCN(CC)CCOc1ccc(/C(=C(\C)Cc2ccc(OC)cc2)c2ccc(OC(=O)NCc3ccccc3)cc2)cc1`: the growth was 15.1% in [1]; -34.8% (active) in experiment [2]; 59.4% in experiment [3]; 66.9% in [10]; 46.2% in experiment [4]; 34.3% in experiment [6]. The growth is 37.2% in experiment [7] and 38% in experiment [8].

`CC(C)(C)c1ccc(S(=O)(=O)Oc2ccc(-c3sc4cc(OS(=O)(=O)c5ccc(C(C)(C)C)cc5)ccc4c3C(=O)c3ccc(OCCN4CCCCC4)cc3)cc2)cc1`: the growth in [1] is 97.8%; in experiment [2], 90.8%; in experiment [3], 56.6%; in experiment [9] it was 103%; in [4] it was 88.8%; in [5] it was 99.6%. The results for the growth in [6], in experiment [7] and in [8] were 95%, 99.9% and 97.8%, respectively.

Consider `O=C(Nc1ccc(Nc2ccncc2)cc1)c1ccc(Nc2ccnc3ccc([N+](=O)[O-])cc23)cc1`, for which the growth in experiment [1] was 99.3%; in [2], 102%; in experiment [3] it was 97.8%; in experiment [9], 95.5%; in [4] it was 80.3%; in experiment [5], 97.5%. Besides, the growth in experiment [6] was 101%; in experiment [7], 90.6%; in experiment [8], 109%.
